# Screening results from PubChem BioAssay.
# A selection: hits, their analogues and other compounds. The true share with any hit is near 2.9%.
# PLCg1 inh: PLC-gamma1 (human) inhibition, primary screen. P19174. purified PLC-gamma1, fluorogenic substrate, fluorescence. inhibition, % at 12.2 µM. 370,000 tested, 0.84% active
# KLK7 zymogen act: activates the human kallikrein-7 zymogen; purified proKLK7, EDANS-DABCYL substrate fluorescence; 100% is mature enzyme control, 0% vehicle; activation, % at 7 µM; 370,000 tested, 0.9% active;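 active = activation above the mean of all tested compounds plus 3 SD, computed per campaign excluding outliers beyond control limits, cut at about 13% in these data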
# PLCb3 inh: PLC-beta3 (human) inhibition, primary screen | Q01970 | Purified PLC-beta3, fluorogenic substrate, fluorescence | inhibition, % at 12.2 µM | 370,000 tested, 0.18% active; in the data active = inhibition above about 11%;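 also: 0% = median of compound wells on plate and 100% = full blocker control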
# Target sequence (Q01970 whole entry, looked up): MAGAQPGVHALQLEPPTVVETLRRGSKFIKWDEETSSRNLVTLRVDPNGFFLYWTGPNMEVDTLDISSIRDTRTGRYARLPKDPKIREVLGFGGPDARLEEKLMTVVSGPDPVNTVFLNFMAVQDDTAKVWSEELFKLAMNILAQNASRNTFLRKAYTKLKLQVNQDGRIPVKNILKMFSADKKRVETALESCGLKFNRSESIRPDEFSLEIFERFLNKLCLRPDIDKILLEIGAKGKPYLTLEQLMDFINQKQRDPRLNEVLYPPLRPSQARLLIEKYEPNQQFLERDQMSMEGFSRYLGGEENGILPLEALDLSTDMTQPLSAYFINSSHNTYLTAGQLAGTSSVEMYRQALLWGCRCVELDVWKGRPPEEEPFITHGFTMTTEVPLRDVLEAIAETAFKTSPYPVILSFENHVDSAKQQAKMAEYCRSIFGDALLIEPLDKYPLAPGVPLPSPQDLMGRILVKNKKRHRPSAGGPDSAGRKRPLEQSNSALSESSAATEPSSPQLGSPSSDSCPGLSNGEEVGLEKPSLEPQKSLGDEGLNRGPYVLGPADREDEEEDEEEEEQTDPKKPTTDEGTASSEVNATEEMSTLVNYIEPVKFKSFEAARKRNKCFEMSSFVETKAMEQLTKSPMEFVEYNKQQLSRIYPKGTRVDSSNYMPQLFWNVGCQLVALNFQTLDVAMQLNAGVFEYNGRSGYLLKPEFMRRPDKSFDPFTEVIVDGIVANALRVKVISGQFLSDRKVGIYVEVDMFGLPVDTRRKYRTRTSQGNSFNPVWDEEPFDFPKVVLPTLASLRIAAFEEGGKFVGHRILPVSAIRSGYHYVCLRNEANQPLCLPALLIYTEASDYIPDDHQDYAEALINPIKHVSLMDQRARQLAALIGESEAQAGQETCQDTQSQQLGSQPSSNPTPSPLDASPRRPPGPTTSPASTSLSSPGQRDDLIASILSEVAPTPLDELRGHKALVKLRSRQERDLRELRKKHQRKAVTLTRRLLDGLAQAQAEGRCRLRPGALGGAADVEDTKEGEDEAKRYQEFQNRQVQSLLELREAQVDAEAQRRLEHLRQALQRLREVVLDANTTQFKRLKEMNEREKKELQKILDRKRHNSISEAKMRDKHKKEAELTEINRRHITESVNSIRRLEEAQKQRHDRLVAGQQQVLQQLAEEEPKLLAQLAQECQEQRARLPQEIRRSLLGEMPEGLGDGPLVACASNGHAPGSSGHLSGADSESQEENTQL
# ADAM17 inh: inhibitors of human ADAM17; P78536; recombinant ADAM17, EDANS/DABCYL FRET peptide cleavage; inhibition, % at 6.95 µM; 370,000 tested, 0.83% active; AID 720648;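 active = inhibition above the mean of compounds lying between control limits plus 3 SD, set per campaign, cut at about 8.5% in these data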;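 also: 0% = DMSO-only wells as the low control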
# ADAM10 inh: inhibitors of human ADAM10 | O14672 | AID 720582 | recombinant ADAM10, EDANS/DABCYL FRET peptide cleavage, 3 h | 370,000 tested, 0.62% active | inhibition, % at 7 µM;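 active = inhibition above a per-campaign cutoff equal to the mean of compounds falling between control-based bounds plus 3 SD, cut at about 20% in these data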;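 also: 0% = DMSO wells while the 100% control is not disclosed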
# PLCg1 ctr: PLC-gamma1 inhibition, counter-screen for PLC-beta3 hits. inhibition, % at 12.3 µM. 3,300 tested, 3.1% active. AID 743258. purified PLC-gamma1, fluorogenic substrate, fluorescence. shares compounds with PLCg1 inh
# PLCb3 confirm: human PLC-beta3 inhibition, confirmation | shares compounds with PLCg1 inh | purified PLC-beta3, fluorogenic substrate fluorescence | inhibition, % at 12.3 µM | 3,300 tested, 1% active | AID 743261; in the data active = inhibition above about 11%
# Numbers without * were called inactive; x = no result shown. Rule as the data show it, unless noted: active = inhibition above about 9.5%; inactive = the rest.
SMILES,PLCg1 inh,KLK7 zymogen act,PLCb3 inh,ADAM17 inh,ADAM10 inh,PLCg1 ctr,PLCb3 confirm
Nc1ccc(C(=O)O)cc1[N+](=O)[O-],0,0,-7,-6,-1,x,x
N/C(=N\N=C\c1cccs1)SC1CC(=O)N(c2cccc([N+](=O)[O-])c2)C1=O (stereo not drawn),0,0,1,-2,2,x,x
N#C/C(=C\c1ccc(OCc2ccc(F)cc2)cc1)C(=O)Nc1cccc(C(=O)O)c1,10*,0,8,2,15,-8,-12
CC1(C(=O)Nc2ccc(Cl)c(C(F)(F)F)c2)Cc2c(-c3ccc(C(N)=O)cc3)ccnc2O1 (stereo not drawn),1,0,1,-2,-4,x,x
COc1ccc(-c2cc(C3CCN(c4cc(Cl)nc(N)n4)CC3)[nH]n2)cc1,7,1,4,7,17,x,x
CCOc1ccc(S(=O)(=O)N(C)c2ccc(OCC(=O)N3CCOCC3)cc2)cc1,9.8*,0,3,6,10,-5,-1
Cc1nc(NC(=O)c2cc3c(C)nn(-c4ccccc4)c3s2)sc1C(=O)Nc1ccccc1,-6,0,-7,1,2,x,x
C/C(Cl)=C\Cn1c(N2CCCCCC2)nc2c1c(=O)n(C)c(=O)n2C,4,0,5,4,0,x,x
O=C(Nc1ncccn1)C1CCCCC1,11*,1,-4,-3,9,-9,-1
C[C@]1(O)CC(=O)C=C[C@H]1Nc1ccccc1,17*,1,1,-3,-3,-4,-1
CCCNC(=O)c1cc2c(C(F)(F)F)nn(C)c2s1,13*,1,1,1,3,-5,-1
Cc1n[nH]c(C)c1S(=O)(=O)NCCc1ccccc1F,2,0,3,-3,-3,x,x
O=C(O)c1ccc(NC2=C/C(=N/S(=O)(=O)c3ccccc3)c3ccccc3C2=O)cc1,11*,1,7,2,10,18*,8
O=C(NCc1ccccc1)Nc1nnc([C@@H]2C[C@H](O)[C@@H](CO)O2)s1,15*,0,6,7,3,-6,1
N#Cc1ccc2c(c1)nnn2-c1ccccc1,0,0,-6,-6,-6,x,x
CSCCC(NC(=O)c1ccco1)C(=O)N(C)CC(=O)Nc1ccccc1Br (stereo not drawn),0,1,-4,1,-1,x,x
C#CCNC(=O)C[C@@H]1C(=O)N(Cc2ccc(OC)cc2)C2=CCN(C(=O)OC(C)(C)C)C[C@]21C(=O)OCC,0,0,1,-1,-2,x,x
CCN(CC)S(=O)(=O)c1cccc(C(=O)NC2=NCCS2)c1,2,0,-4,-1,-2,x,x
O=C1C=CC(=O)N1CCCCCCCCCCN1C(=O)C=CC1=O,-7,-2,-9,-8,-39,x,x
O=C1OCCN1C(=O)[C@H]1[C@H](c2ccc(F)cc2)C(c2ccc(F)cc2)=NN1c1ccccc1,-80,1,-99,-16,-54,x,x
CNS(=O)(=O)/C=C/c1ccccc1CCNC(=O)OC(C)(C)C,2,0,-1,8,19,x,x
CC(C)CN(C(=O)c1cc([N+](=O)[O-])cc([N+](=O)[O-])c1)C1CCS(=O)(=O)C1 (stereo not drawn),-1,0,-3,-7,0,x,x
CCn1c(SCC(=O)Nc2nc(C)c(C)s2)nnc1-c1cccnc1,9.8*,0,0,0,-8,2,1
COc1cc(C(=O)NN=C2c3ccccc3-c3ccccc32)cc(OC)c1OC,-12,1,-17,-1,-6,x,x
N#Cc1cc(-c2ccccc2)nnc1Oc1ccccc1,13*,0,-2,-6,3,-7,-4
SMILES,PLCg1 inh,KLK7 zymogen act,PLCb3 inh,ADAM17 inh,ADAM10 inh,PLCg1 ctr,PLCb3 confirm
COC(=O)c1cc2c(c3c4cc(F)ccc4n(C(=O)c4ccccc4)c13)C(=O)N(C1CCCCC1)C2,-15,0,-23,-6,-19,x,x
CCOC(=O)/C(C#N)=C/c1c(OCC)n(CC)c2ccccc12,10*,-1,-8,2,3,-10,-9
COc1ccc(NS(=O)(=O)c2cc(NS(=O)(=O)c3cc(C(=O)O)ccc3OC)ccc2C)cc1,-2,0,-3,-1,-2,x,x
Cc1ccc2sc(NNC(=O)c3cc(-c4cccs4)nc4ccccc34)nc2c1C,-19,4,-24,-32,-128,x,x
Cc1c(CCOC(=O)C23CC4CC(CC(C)(C4)C2)C3)sc[n+]1CC(=O)c1ccccc1,12*,0,2,1,4,1,1
CC1=NN(c2ccc(C)c(C)c2)C(=O)C1C(c1cccc(O)c1)C1C(=O)N(c2ccc(C)c(C)c2)N=C1C (stereo not drawn),16*,1,5,5,9,0,-1
O=C(O)c1cccc(-c2ccc(/C=c3/sc4nc5ccccc5n4c3=O)o2)c1,18*,-1,-13,-2,1,-182,-176
NC1=C(Br)C(=O)c2ncccc2C1=O,9.5*,-1,6,0,-21,6,5
COc1cc(C(=O)NCc2ccc(C)cc2)ccc1OC(F)F,9.7*,0,-3,-3,-7,1,-6
COc1ccccc1NS(=O)(=O)c1cc(NC(=O)CCC(=O)c2cccs2)ccc1Cl,0,-1,-2,4,11,x,x
CCOC(=O)Cn1c2ccccc2c2nc3ccccc3nc21,-42,0,-51,-5,-19,x,x
COCC(C)n1c(SCC(=O)N2CC(=O)Nc3ccccc32)nc2ccccc2c1=O (stereo not drawn),-4,0,-6,-2,-7,x,x
Cc1ccccc1NC(=S)c1nc2ccccc2[nH]1,10*,0,3,2,-1,0,1
S=C(Nc1ccccc1Cl)N1CCC(c2ccccc2)C1 (stereo not drawn),10*,-1,-1,3,1,-2,2
CCOCC(=O)Nc1cc(S(=O)(=O)N2CCOCC2)ccc1N1CCCCC1,-7,0,-21,2,13,x,x
O=C(O)c1ccc(-c2nnn(Cc3ccccc3F)n2)cc1,11*,0,0,4,4,-5,-3
O=C(CSc1n[nH]c(=O)n1-c1ccccc1)Nc1ccccc1,15*,0,9,4,3,-10,-4
Cc1ccc(NC(=O)C2COc3ccccc3O2)cc1S(=O)(=O)N1CCCCC1 (stereo not drawn),1,0,-3,5,9,x,x
